Records with an inconclusive call do not appear. Activity calls are given as the source filed them.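 Rule for the calls, unless noted: active = GFP signal, as percent of the solvent control, above the screen mean plus 3 SD, about 149; inconclusive = no reading because the compound's own fluorescence upset strain identification; inactive = the rest.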

The results in this text go back to PubChem BioAssay.

The nature of experiment [1]: rapamycin-like changes in RPL19A-GFP expression – cell-based, S. cerevisiae, multiplex flow cytometry, primary screen (AID 1862; in the data active = percent of DMSO control GFP below about 86%;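 note: lower values mimic rapamycin by blocking the RPL19A rise seen in DMSO cells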). To be noted: S. cerevisiae RPL19A-GFP strain, flow cytometry fluorescence, 3 h; at 10 µM; stronger effect = lower value. For orientation: In flow cytometry, cells or beads pass a laser one at a time.
The nature of experiment [2]: TOR pathway GLN3 branch reporter MEP2-GFP changes – S. cerevisiae, multiplex flow cytometry, primary screen (AID 1867;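 active = GFP response, as percent of the DMSO control, above the screen-wide mean plus 3 SD, about 139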;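 note: median GFP channel fluorescence of barcode-gated MEP2-GFP cells measured by flow cytometry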). To be noted: S. cerevisiae MEP2-GFP strain, 3 h, at 10 µM, stronger effect = higher value, 100% means same as DMSO wells.
Experiment [3] in a line: TOR pathway RTG branch CIT2 reporter changes – S. cerevisiae, GFP fusion, multiplex flow cytometry, primary screen (AID 1870;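 active = percent response above a set limit, the screen-wide mean plus 3 SD, cut at about 130% in these data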;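 note: barcoded CIT2-GFP strain pooled with four other GFP strains with rapamycin as positive control; median GFP fluorescence per well over plate mean of DMSO wells so 100% = DMSO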). To be noted: S. cerevisiae CIT2-GFP expression, 3 h, at 10 µM, stronger effect = higher value.
Experiment [4] is described as follows: TOR pathway LAP4-GFP level changes – S. cerevisiae, multiplex flow cytometry, primary screen (AID 1873). To be noted: S. cerevisiae LAP4-GFP expression, 3 h, at 10 µM, stronger effect = higher value.
The nature of experiment [5]: yeast AGP1-GFP level changes, GLN3 branch – cell-based, multiplex flow cytometry, S. cerevisiae, primary screen (AID 1887;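 active = GFP signal above the screen-wide mean plus 3 SD, that is over about 124.5% of the solvent control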;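 note: AGP1-GFP fusion strain of S. cerevisiae within a five-strain barcoded multiplex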). To be noted: 3 h, at 10 µM, stronger effect = higher value.
The nature of experiment [6]: reduced mouse 2C T cell binding to pMHC/ICAM-1 vesicles – MLPCN validation set, flow cytometry, LFA-1/ICAM-1 modulator project, pilot screen (AID 2523;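 active = response below a set limit, under 55% cells CD8-positive and vesicle-bound, and CD8 cells' 90th-percentile brightness under 279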;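 for vesicle binding response: mean PE anti-B7-1 fluorescence of CD8+ cells relative to row control; 100% = QL9-loaded vesicles with DMSO vehicle in the same plate row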). To be noted: 2C mouse CD8+ T cells, at 7 µM, stronger effect = lower value; double positive events: measured here: CD8+/vesicle+ event percentage.
Experiment [7] addresses Integrin beta-1 (Homo sapiens) + Integrin alpha-4 (Homo sapiens) (UniProt P13612+P05556). Briefly: alpha4beta1 integrin LIBS antibody binding reduction – U937 cells, HUTS-21 mAb, flow cytometry, validation set, VLA-4 allosteric modulator project, pilot screen (AID 2674;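 active = inhibition above 50%, about 3 SD of the validation set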;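 note: antibody binding induced by the VLA-4 ligand LDV present at three times its Kd; 0% = LDV ligand with antibody and no compound and 100% = antibody without LDV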). To be noted: HUTS-21 LIBS mAb binding, at 6.7 µM, stronger effect = higher value, binding induced by LDV ligand.
The nature of experiment [8]: calorie-restriction mimetic ROS inhibitors, yeast – validation compound set, pilot screen (AID 2706;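 active = superoxide response below 65% of plate, a cut near 3 SD across the whole screen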;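 note: yeast exposed to compound for one week at 30 degrees C before staining; 100% = mean of all compound wells on the same plate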). To be noted: S. cerevisiae aging, superoxide DHE fluorescence; at 10 µM; stronger effect = lower value.
Experiment [9] addresses Beta-adrenergic receptor kinase 1 (Homo sapiens) (UniProt P25098). Briefly: GRK2 binders displacing RNA aptamer, biochemical, validation, human GRK2, bead flow cytometry (AID 488806;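 active = aptamer binding inhibition above 30%, about 3 SD of noise from non-fluorescent compounds; inactive = inhibition at or below 30%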). To be noted: bead-bound GRK2, FAM-aptamer displacement, at 10 µM, stronger effect = higher value.
The target of experiment [10] is Beta-2 adrenergic receptor (Homo sapiens) (UniProt P07550). Briefly: agonist-induced loss of surface beta2AR – cell-based, FAP fluorogen, flow cytometry, validation set, pilot screen (AID 504459;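 active = percent response above 42, roughly 3 SD of non-fluorescent test compounds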;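 note: agonist-driven loss of surface beta2AR via internalization measured by FAP dye flow cytometry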). To be noted: Am2.2-beta2AR cells, at 10 µM, stronger effect = higher value.
In experiment [11] the target is AP-2 complex subunit beta (Homo sapiens) (UniProt P63010). Briefly: beta-arrestin/AP2 interaction blockers – biochemical, validation set, GST-AP2 beads, flow cytometry, pilot screen (AID 504541;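 active = inhibition above 54%, about 3 SD of non-fluorescent compounds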;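 note: AP2 carries R879A mutation and is captured from E. coli lysate; bead-bound FITC arrestin peptide fluorescence measuring arrestin peptide binding to AP2; 0% = DMSO wells and 100% = excess unlabeled arrestin peptide control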). To be noted: FITC arrestin peptide, at 10 µM, stronger effect = higher value, AP2 beta2 appendage fragment, R879A mutant.
Experiment [12] can be described thus: cytosolic pH regulators acting via V-ATPase – S. cerevisiae, pHLuorin, HTS validation (AID 504600; in the data active = response above about 15%;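 note: plate controls were DMSO for no effect and reference compound for full effect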). To be noted: V-ATPase proton transport, at 10 µM, stronger effect = higher value.
Experiment [13] concerns anti-desmoglein-3 scFv antibody binding to human DSG3. Briefly: blockers of pathogenic pemphigus antibody–desmoglein-3 binding – biochemical, validation compound set, bead-based, flow cytometry, pilot screen (AID 588368;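 active = binding below the plate cutoff, the plate median minus 3 SD, with a reading above zero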;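 note: signal is the median channel fluorescence of bead-bound GFP antibody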). To be noted: Protein G beads, DSG3-Fc, scFv-GFP binding, at 10 µM, stronger effect = lower value.
A short description of experiment [14]: Nile Red efflux blockade in pump-expressing yeast – validation compound set, multiplex, phenotypic, pilot screen (AID 588506;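 active = efflux inhibition above 0.42, the validation set average plus 4 SD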;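 note: Nile Red retained in cells so higher fluorescence means more efflux inhibition; 0 = negative control wells and 1 = enniatin B 25 µM full block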). To be noted: S. cerevisiae pump-expressing triplex, Nile Red efflux flow cytometry; at 10 µM; stronger effect = higher value; the pumps come from Candida albicans.
For experiment [15], the target named is ATP-binding cassette sub-family B member 6 (Homo sapiens) (UniProt Q9NP58). Briefly: blockers of ABCB6-driven porphyrin uptake – K562-ABCB6 cells, flow cytometry, validation set, pilot screen (AID 588550;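 active = inhibition above the screen-wide mean plus 3 SD, about 51%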;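 note: 0% = DMSO wells and 100% = benzethonium chloride 70 µM positive control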). To be noted: K562-ABCB6 porphyrin accumulation, 1 h, at 10 µM, stronger effect = higher value.
Experiment [16] can be described thus: AML differentiation inducers, ER-HoxA9 marrow cells – cell-based, GFP/MAC1 double positive, flow cytometry, validation set, primary screen (AID 588685;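 active = differentiation response of at least 50%, scaled between solvent and reference control, from cells with both markers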;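 note: compound exposure lasts four days before antibody staining and flow analysis; 0% = DMSO wells and 100% = 5 µM fulvestrant positive control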). To be noted: stronger effect = higher value, normalized: vehicle 0, fulvestrant 100.

Sequence of ATP-binding cassette sub-family B member 6 (Homo sapiens) (Q9NP58 whole entry, looked up): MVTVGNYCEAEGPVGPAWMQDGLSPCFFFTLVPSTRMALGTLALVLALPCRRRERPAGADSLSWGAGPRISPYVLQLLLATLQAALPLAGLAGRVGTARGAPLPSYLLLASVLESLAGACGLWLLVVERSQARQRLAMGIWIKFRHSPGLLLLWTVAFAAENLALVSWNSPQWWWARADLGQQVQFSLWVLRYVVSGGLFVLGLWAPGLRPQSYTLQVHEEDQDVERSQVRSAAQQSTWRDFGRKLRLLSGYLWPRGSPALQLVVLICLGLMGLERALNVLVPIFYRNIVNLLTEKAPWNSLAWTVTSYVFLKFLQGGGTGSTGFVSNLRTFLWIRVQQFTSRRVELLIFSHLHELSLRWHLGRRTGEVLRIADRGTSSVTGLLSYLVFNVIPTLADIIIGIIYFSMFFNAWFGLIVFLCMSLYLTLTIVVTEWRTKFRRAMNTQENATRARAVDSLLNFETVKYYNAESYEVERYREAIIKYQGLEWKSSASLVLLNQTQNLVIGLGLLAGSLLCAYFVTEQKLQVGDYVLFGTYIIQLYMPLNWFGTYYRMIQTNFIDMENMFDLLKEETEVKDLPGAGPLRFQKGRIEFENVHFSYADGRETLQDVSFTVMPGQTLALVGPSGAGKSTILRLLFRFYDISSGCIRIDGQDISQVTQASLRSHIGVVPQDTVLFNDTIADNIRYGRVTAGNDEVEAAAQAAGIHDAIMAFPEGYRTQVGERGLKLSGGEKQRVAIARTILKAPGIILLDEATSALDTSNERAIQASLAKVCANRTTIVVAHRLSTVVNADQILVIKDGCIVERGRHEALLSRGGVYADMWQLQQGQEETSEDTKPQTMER
Sequence of Beta-adrenergic receptor kinase 1 (Homo sapiens) (P25098 whole entry, looked up): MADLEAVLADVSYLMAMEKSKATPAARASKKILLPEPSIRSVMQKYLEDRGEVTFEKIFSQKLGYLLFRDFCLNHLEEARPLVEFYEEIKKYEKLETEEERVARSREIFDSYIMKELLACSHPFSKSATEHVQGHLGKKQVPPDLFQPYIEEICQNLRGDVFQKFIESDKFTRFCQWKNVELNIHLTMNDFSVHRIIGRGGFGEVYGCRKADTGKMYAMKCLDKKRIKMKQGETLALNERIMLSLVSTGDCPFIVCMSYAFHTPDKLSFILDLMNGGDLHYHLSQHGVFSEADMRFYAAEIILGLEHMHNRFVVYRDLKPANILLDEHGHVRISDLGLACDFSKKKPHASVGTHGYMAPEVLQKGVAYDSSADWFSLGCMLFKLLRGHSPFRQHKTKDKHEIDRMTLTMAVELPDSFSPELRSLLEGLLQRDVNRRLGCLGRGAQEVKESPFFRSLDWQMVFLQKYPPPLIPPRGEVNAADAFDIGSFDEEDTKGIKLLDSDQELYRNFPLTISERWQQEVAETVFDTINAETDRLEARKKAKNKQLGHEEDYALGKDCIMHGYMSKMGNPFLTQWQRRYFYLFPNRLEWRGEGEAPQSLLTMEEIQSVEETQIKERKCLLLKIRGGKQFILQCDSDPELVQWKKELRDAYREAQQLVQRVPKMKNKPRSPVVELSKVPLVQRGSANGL
Sequence of Integrin beta-1 (Homo sapiens) + Integrin alpha-4 (Homo sapiens) (P05556 whole entry, looked up): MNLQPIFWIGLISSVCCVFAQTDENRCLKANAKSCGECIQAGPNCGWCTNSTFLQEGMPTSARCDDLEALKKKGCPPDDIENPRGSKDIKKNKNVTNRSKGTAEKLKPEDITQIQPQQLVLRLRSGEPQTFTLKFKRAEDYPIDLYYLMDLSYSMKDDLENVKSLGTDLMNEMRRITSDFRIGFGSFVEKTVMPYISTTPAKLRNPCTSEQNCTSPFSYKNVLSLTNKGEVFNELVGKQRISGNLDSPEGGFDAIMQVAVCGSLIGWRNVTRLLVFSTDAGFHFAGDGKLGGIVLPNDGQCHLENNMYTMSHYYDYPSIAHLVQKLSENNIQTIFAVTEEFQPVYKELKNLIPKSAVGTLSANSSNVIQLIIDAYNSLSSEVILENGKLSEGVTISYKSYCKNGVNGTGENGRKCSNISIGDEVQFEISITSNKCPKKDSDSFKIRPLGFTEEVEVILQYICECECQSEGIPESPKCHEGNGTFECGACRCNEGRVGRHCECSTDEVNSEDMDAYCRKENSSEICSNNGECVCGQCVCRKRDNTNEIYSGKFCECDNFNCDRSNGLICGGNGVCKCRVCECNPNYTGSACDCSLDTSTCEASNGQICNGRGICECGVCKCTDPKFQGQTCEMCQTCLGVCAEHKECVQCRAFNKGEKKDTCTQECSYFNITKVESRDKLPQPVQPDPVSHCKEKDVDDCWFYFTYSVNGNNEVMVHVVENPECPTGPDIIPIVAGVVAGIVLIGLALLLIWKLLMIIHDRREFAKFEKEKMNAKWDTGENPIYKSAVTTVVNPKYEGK
Sequence of Integrin beta-1 (Homo sapiens) + Integrin alpha-4 (Homo sapiens) (P13612 whole entry, looked up): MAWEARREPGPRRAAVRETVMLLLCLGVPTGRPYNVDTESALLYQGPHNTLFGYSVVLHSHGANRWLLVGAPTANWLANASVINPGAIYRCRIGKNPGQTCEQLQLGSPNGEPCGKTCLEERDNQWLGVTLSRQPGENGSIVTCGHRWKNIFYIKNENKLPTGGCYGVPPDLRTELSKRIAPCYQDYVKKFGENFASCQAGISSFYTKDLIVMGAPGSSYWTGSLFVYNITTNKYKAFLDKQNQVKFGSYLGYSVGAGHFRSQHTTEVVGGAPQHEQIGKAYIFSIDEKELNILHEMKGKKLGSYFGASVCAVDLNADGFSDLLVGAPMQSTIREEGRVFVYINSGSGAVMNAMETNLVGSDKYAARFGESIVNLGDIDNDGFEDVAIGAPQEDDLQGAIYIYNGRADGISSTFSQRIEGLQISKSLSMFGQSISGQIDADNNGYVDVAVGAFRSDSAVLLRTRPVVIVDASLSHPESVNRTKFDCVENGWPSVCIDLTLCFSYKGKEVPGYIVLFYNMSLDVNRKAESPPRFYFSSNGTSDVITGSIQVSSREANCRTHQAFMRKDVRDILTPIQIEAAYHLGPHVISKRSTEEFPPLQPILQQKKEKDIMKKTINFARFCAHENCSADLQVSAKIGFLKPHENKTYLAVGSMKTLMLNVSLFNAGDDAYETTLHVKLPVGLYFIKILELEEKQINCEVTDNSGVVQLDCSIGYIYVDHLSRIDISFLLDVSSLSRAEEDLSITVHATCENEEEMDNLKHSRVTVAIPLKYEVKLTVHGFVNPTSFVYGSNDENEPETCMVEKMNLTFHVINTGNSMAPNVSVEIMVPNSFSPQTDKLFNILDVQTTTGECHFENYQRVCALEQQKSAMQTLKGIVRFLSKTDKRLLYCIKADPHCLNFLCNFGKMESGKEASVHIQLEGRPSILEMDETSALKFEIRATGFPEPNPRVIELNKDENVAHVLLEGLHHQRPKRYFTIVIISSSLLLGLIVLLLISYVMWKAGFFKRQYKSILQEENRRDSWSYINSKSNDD
Sequence of AP-2 complex subunit beta (Homo sapiens) (P63010 whole entry, looked up, the tested form may be a part, one chain of several): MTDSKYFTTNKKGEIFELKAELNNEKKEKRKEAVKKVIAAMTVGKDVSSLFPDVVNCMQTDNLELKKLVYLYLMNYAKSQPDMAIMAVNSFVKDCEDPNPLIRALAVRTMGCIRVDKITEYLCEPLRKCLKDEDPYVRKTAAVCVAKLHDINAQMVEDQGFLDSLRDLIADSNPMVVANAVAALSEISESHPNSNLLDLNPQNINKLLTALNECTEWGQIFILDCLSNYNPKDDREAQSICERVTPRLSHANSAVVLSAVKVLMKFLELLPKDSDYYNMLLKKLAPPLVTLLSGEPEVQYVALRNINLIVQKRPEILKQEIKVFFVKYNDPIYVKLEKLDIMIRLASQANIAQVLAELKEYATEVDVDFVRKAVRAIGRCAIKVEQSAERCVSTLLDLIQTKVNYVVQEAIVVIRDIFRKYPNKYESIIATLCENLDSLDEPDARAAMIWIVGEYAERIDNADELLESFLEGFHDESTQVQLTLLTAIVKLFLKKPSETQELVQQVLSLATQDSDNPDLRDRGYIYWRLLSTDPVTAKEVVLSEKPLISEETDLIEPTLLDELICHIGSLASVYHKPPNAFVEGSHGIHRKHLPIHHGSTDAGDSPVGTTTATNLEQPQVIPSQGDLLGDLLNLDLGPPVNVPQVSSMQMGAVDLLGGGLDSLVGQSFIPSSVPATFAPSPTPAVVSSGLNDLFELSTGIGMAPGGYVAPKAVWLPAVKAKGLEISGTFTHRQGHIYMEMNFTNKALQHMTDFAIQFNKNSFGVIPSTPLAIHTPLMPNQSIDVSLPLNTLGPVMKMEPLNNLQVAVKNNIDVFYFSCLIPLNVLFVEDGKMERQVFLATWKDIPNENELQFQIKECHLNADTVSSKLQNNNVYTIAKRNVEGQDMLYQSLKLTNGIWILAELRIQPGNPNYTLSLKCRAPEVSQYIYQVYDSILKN
Sequence of Beta-2 adrenergic receptor (Homo sapiens) (P07550 whole entry, looked up): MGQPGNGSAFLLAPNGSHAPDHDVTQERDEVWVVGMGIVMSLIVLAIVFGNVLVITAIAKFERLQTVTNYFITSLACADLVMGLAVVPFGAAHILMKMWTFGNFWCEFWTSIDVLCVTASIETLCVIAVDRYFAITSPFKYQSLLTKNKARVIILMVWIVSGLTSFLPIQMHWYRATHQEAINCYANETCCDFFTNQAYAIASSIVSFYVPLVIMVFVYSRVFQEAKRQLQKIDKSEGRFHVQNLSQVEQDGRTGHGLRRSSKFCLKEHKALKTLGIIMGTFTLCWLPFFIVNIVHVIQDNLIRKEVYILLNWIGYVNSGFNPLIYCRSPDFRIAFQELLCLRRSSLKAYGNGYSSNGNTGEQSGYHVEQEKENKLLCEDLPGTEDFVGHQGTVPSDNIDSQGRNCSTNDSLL

The inhibition is the change of the read-out against control, counted positive when it falls. For the molecule `Cc1cc(O)c(C(=O)Cc2csc(C)n2)c(O)c1`, the percent of DMSO control GFP in experiment [1] was 102% (inactive). In addition, the values for the GFP response vs DMSO in experiment [2] and in experiment [4] were 109% (inactive) and 112% (inactive), respectively. The percent response of DMSO control in experiment [3] was 98.2% (inactive). In [5], the GFP response, % of DMSO was 96.1% (inactive). Also, the double positive events in [6] came out at 56.7%. Also, the vesicle binding response in experiment [6] is 15.7% (inactive). In addition, the values for the inhibition in experiment [7], in [11] and in experiment [15] were 1.12% (inactive), 6.62% (inactive) and 2% (inactive), respectively. Moreover, the superoxide response (% of plate) in [8] was 104% (inactive). In addition, in experiment [9], the aptamer binding inhibition was 5% (inactive). Also, the response was 2.72% (inactive) in experiment [10] and -0.65% (inactive) in [12]. The binding (% of control) in experiment [13] is 99.5% (inactive). Also, the efflux inhibition (fraction of control) in experiment [14] was 0.46 (active). Besides, the differentiation response in experiment [16] is 6.49% (inactive).

`CC(C)(Oc1ccc(CCNC(=O)c2ccc(Cl)cc2)cc1)C(=O)O`: in experiment [1], the percent of DMSO control GFP was 106% (inactive). In addition, the figures for the GFP response vs DMSO in experiment [2] and in experiment [4] were 107% (inactive) and 101% (inactive), respectively. The percent response of DMSO control in experiment [3] is 96.6% (inactive). Moreover, the GFP response, % of DMSO in experiment [5] is 103% (inactive). Also, the double positive events in [6] was determined as 65.7%. Also, the vesicle binding response in [6] is 137% (inactive). Also, the inhibition in experiment [7] was -8.75% (inactive); in experiment [11] it was 23.2% (inactive); in [15] it was 19% (inactive). In addition, in [8], the superoxide response (% of plate) was 110% (inactive). Also, the aptamer binding inhibition in [9] was 3% (inactive). Further, the response is -3.83% (inactive) in [10] and -4.97% (inactive) in experiment [12]. Besides, the binding (% of control) in [13] was 93.5% (inactive). The efflux inhibition (fraction of control) in [14] was 0.08 (inactive). Further, in experiment [16], the differentiation response is 8.06% (inactive).

As to `Cc1ccc2[nH]c3c(=O)n(CCc4cnc[nH]4)cnc3c2c1`, the percent of DMSO control GFP in [1] is 96.4% (inactive). Further, the GFP response vs DMSO in experiment [2] is 99.7% (inactive); in experiment [4] it was 97% (inactive). Moreover, the percent response of DMSO control in [3] was 105% (inactive). Besides, the GFP response, % of DMSO in experiment [5] is 103% (inactive). In experiment [6], the double positive events is 65.2%. The vesicle binding response in experiment [6] is 172% (inactive). In addition, the inhibition in experiment [7] was -17.2% (inactive); in experiment [11], -15.4% (inactive); in [15] it was 10% (inactive). The superoxide response (% of plate) in experiment [8] is 93.1% (inactive). For the same molecule, the aptamer binding inhibition in [9] is 0% (inactive). Further, the values for the response in [10] and in experiment [12] were -13.6% (inactive) and 1.97% (inactive), respectively. The binding (% of control) in experiment [13] was 103% (inactive). The efflux inhibition (fraction of control) in experiment [14] was -0.58 (inactive). Also, in experiment [16], the differentiation response is -14.8% (inactive).

With `CN(C)C(=O)Oc1ccc[n+](C)c1`, the percent of DMSO control GFP in [1] was 102% (inactive). Besides, the GFP response vs DMSO in experiment [2] is 106% (inactive); in [4], 94.7% (inactive). In experiment [3], the percent response of DMSO control is 94.2% (inactive). The GFP response, % of DMSO in experiment [5] is 95.9% (inactive). For the same molecule, the double positive events in experiment [6] was determined as 62.3%. Moreover, in [6], the vesicle binding response is 1200% (inactive). The inhibition in experiment [7] is 0.58% (inactive); in experiment [11], 16.8% (inactive); in experiment [15], 13% (inactive). Moreover, the superoxide response (% of plate) in experiment [8] was 104% (inactive). The aptamer binding inhibition in [9] is 4% (inactive). Moreover, the response was 0.34% (inactive) in experiment [10] and -1.45% (inactive) in experiment [12]. Moreover, the binding (% of control) in experiment [13] was 103% (inactive). Moreover, the efflux inhibition (fraction of control) in experiment [14] was -0.1 (inactive). In experiment [16], the differentiation response is -1.71% (inactive).
